Values joined by “and” are separate entries in the source; they are usually repeats but may differ in a detail not shown here. Identical values can stand only once. A structure can be active in one record and inactive in another. Active and inactive are the calls of the source. How the source made its calls: active means hit-call score of the fitted dose curve at least 0.9, where 1 is the maximum; inactive means score below 0.9.

The nature of experiment [1]: ATG_E_Box_CIS: Attagene CIS-FACTORIAL HepG2 Assay for human Enhancer Box (E-box) (AID 2282936). As to conditions: HepG2 E-box cis-reporter transcription, actives raise or lower the signal. Summed up:
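Multiplexed CIS reporter system in transiently transfected HepG2 cells measures native transcription factor activity. Reporter RNA after 24 h exposure is profiled by RT-PCR-capillary electrophoresis.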

Experiment [2] is described as follows: ATG_M_61_CIS: Attagene CIS-FACTORIAL HepG2 Assay for M61 Transcription Factor (Internal Marker) (AID 2282937). The settings on record: HepG2 Attagene CIS-FACTORIAL M61 internal marker reporter; actives raise or lower the signal. Summed up:
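Endogenous transcription factor activity in HepG2 is read through transiently transfected cis-element reporter units. After 24 h dosing, RNA undergoes reverse transcription, PCR and primer extension with 6-FAM before capillary electrophoresis; DMSO-referenced bidirectional fit.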

Experiment [3] in a line: ATG_EGR_CIS: Attagene CIS-FACTORIAL HepG2 Assay for human Early Growth Response 1 (EGR1) (AID 2282938). The settings on record: HepG2 Attagene CIS-FACTORIAL EGR reporter mRNA; actives raise or lower the signal. Summed up:
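Activity is taken as induction or loss of reporter mRNA versus DMSO, fitted bidirectionally. Transcripts from cis-regulated reporter units in transiently transfected HepG2 were measured after 24 h by RT-PCR with capillary electrophoresis.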

Experiment [4] can be described thus: ATG_M_19_CIS: Attagene CIS-FACTORIAL HepG2 Assay for M19 Transcription Factor (Internal Marker) (AID 2282939). The settings on record: HepG2 Attagene CIS-FACTORIAL M19 internal marker reporter; actives raise or lower the signal. In short, it runs like this: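 Background-control endpoint from a multiplexed HepG2 reporter panel. Cells carrying cis-regulated reporter constructs are treated 24 h, then reporter transcripts are amplified, fluorescently labelled and sized by capillary electrophoresis. DMSO defines baseline.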

Experiment [5] in a line: ATG_Ets_CIS: Attagene CIS-FACTORIAL HepG2 Assay for human Erythroblast Transformation Specific (ETS) (AID 2282941). As to conditions: HepG2 ETS cis-reporter transcription; AC50: actives raise or lower the signal unless noted; outcome: actives raise or lower the signal unless noted. In short, it runs like this: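 After transient cis-reporter transfection, HepG2 cells receive test chemical for 24 h. Reporter mRNA levels, measured by RT-PCR and capillary electrophoresis fluorescence, are analysed bidirectionally relative to the DMSO baseline.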

Experiment [6] addresses Hepatocyte nuclear factor 3-beta (Homo sapiens) (UniProt Q9Y261). Description: ATG_FoxA2_CIS: Attagene CIS-FACTORIAL HepG2 Assay for human Forkhead box A2 (FOXA2) (AID 2282942). As to conditions: HepG2 cis-reporter transcription factor activity, 24 h; actives raise or lower the signal. Summed up:
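Reporter transcript induction is measured by fluorescence after capillary electrophoresis of RT-PCR products from HepG2 cells exposed 24 h. Cis-regulated reporter units report endogenous factor activity; curves fitted both directions against DMSO.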

Experiment [7] in a line: ATG_FoxO_CIS: Attagene CIS-FACTORIAL HepG2 Assay for human Forkhead box O (FoxO) (AID 2282943). As to conditions: HepG2 Attagene cis-reporter, FoxO element, mRNA; actives raise or lower the signal. In short, it runs like this:
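Values reflect reporter mRNA induction or loss in HepG2 cells 24 h post-dosing, fitted bidirectionally with DMSO as negative control and baseline. Detection used RT-PCR and fluorescence capillary electrophoresis.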

Experiment [8] can be described thus: ATG_GATA_CIS: Attagene CIS-FACTORIAL HepG2 Assay for human GATA Binding Protein (AID 2282944). As to conditions: HepG2 GATA cis-element reporter, Attagene multiplex mRNA; actives raise or lower the signal. In short, it runs like this: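 Endogenous transcription factor activity was captured through cis-promoter-driven reporters in transfected HepG2 cells. After 24 h exposure, reporter transcripts were quantified by RT-PCR with fluorescent capillary electrophoresis, and responses fitted both directions against DMSO.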

In experiment [9] the target is Bile acid receptor (Homo sapiens) (UniProt Q96RI1). The experiment can be described thus: ATG_IR1_CIS: Attagene CIS-FACTORIAL HepG2 Assay for human Nuclear Receptor Subfamily 1 Group H Member 4 (NR1H4), IR1 submotif (AID 2282946). As to conditions: IR1 reporter transcription, actives raise or lower the signal. In short, it runs like this:
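Transient MRTU transfection, HepG2; 24 h dosing; RNA → RT-PCR → 6-FAM primer extension → HpaI digest → capillary electrophoresis fluorescence. Gain/loss of signal fitted relative to DMSO.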

Experiment [10] can be described thus: ATG_GRE_CIS: Attagene CIS-FACTORIAL HepG2 Assay for human Glucocorticoid Response Elements (GRE) (AID 2282947). The settings on record: HepG2 GRE cis-reporter, Attagene multiplex mRNA; AC50: actives raise or lower the signal unless noted; outcome: actives raise or lower the signal unless noted. In short, it runs like this: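 Following 24 h chemical exposure of transiently transfected HepG2 cells, total RNA was reverse-transcribed and reporter cDNA amplified, fluorescently labelled and sized by capillary electrophoresis. Signal gain or loss was fitted relative to DMSO vehicle.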

Experiment [11] can be described thus: ATG_ISRE_CIS: Attagene CIS-FACTORIAL HepG2 Assay for human Interferon Regulatory Factor 1 (IRF1) binding to an Interferon-Stimulated Response Element (ISRE) (AID 2282948). As to conditions: HepG2 ISRE cis-reporter (Attagene), mRNA transcription readout; actives raise or lower the signal. Summed up: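 Quantitation relies on labelled RT-PCR fragments separated by capillary electrophoresis. Human HepG2 cells bearing cis-promoter reporter constructs were treated 24 h; DMSO served as baseline for bidirectional fitting.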

Experiment [12] can be described thus: ATG_M_32_CIS: Attagene CIS-FACTORIAL HepG2 Assay for M32 Transcription Factor (Internal Marker) (AID 2282949).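 Further: background control marker of the multiplexed CIS panel rather than a real target.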 As to conditions: HepG2 Attagene cis-factorial M32 reporter, mRNA; actives raise or lower the signal. In short, it runs like this: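 Fluorescent capillary electrophoresis peaks of HpaI-digested, FAM-labelled RT-PCR reporter products give the signal. Source: transiently transfected human liver HepG2 cells, 24 h after chemical dosing; bidirectional fitting against DMSO.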

The nature of experiment [13]: ATG_M_06_CIS: Attagene CIS-FACTORIAL HepG2 Assay for M06 Transcription Factor (Internal Marker) (AID 2282950). As to conditions: HepG2 Attagene CIS-FACTORIAL M06 internal marker reporter; actives raise or lower the signal. Summed up:
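Steps: transfect HepG2 with multiplexed cis-element reporter constructs; dose chemical 24 h; extract RNA with DNase treatment; reverse-transcribe, PCR-amplify, 6-FAM label, HpaI digest; separate fragments by capillary electrophoresis. Activity fitted both directions versus DMSO.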

Experiment [14] has as its target Hypoxia-inducible factor 1-alpha (Homo sapiens) (UniProt Q16665). Description: ATG_HIF1a_CIS: Attagene CIS-FACTORIAL HepG2 Assay for human Hypoxia Inducible Factor 1 (HIF1A) (AID 2282951). The settings on record: HepG2 Attagene cis-factorial HIF1a reporter transcription; actives raise or lower the signal. Summed up: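 Fluorescence intensity of capillary-separated, 6-FAM-labelled reporter amplicons gives mRNA induction in HepG2 cells carrying transfected cis-promoter reporter units; cells exposed 24 h, responses fitted up or down from DMSO.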

Experiment [15] deals with Hepatocyte nuclear factor 6 (Homo sapiens) (UniProt Q9UBC0). Description: ATG_HNF6_CIS: Attagene CIS-FACTORIAL HepG2 Assay for human Hepatocyte Nuclear Factor 6 (HNF6) (AID 2282952). As to conditions: HepG2 Attagene cis-factorial HNF6 reporter transcription; actives raise or lower the signal. Summed up: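 HepG2, transient MRTU transfection (cis promoters); 24 h chemical exposure; total RNA → oligo(dT) RT → PCR → 6-FAM labelling → HpaI cut → CE; bidirectional fit vs DMSO.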

Experiment [16] deals with Heat shock factor protein 1 (Homo sapiens) (UniProt Q00613). Description: ATG_HSE_CIS: Attagene CIS-FACTORIAL HepG2 Assay for human Heat Shock Transcription Factor 1 (HSE) (AID 2282953). As to conditions: HepG2 HSE cis-reporter, Attagene RNA transcription; actives raise or lower the signal. Summed up:
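Cells were transfected with cis-element-driven reporter constructs, dosed for 24 h, then total RNA was reverse-transcribed and reporter cDNA amplified, FAM-labelled and digested with HpaI. Fragments were resolved by capillary electrophoresis; gain or loss was fitted against DMSO.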

Experiment [17] is described as follows: ATG_MRE_CIS: Attagene CIS-FACTORIAL HepG2 Assay for human Metal Responsive Element (MRE) (AID 2282954). As to conditions: HepG2 MRE cis-reporter transcription, Attagene multiplex; actives raise or lower the signal. Summed up: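 Step one: transfect HepG2 with cis-regulated reporter units. Step two: dose 24 h. Step three: isolate RNA, RT-PCR, 6-FAM label, HpaI digest, capillary electrophoresis. Fit bidirectionally to DMSO.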

The nature of experiment [18]: ATG_PBREM_CIS: Attagene CIS-FACTORIAL HepG2 Assay for human Phenobarbital-responsive Enhancer Module (PBREM) (AID 2282955). The settings on record: HepG2 PBREM cis-reporter, Attagene multiplexed transcription; actives raise or lower the signal. Summed up:
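Cells were transfected with cis-element reporter units and treated for 24 h, after which RNA was extracted and reporter transcripts measured by RT-PCR and capillary electrophoresis.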

A short description of experiment [19]: ATG_GLI_CIS: Attagene CIS-FACTORIAL HepG2 Assay for human Zinc Finger Protein GLI1 (AID 2282945). As to conditions: HepG2, Attagene cis-factorial reporter mRNA, GLI element; actives raise or lower the signal. Summed up: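 HepG2 cells transiently transfected with cis-promoter multiplexed reporter units report endogenous transcription factor activity. After 24 h chemical exposure, reporter mRNA was quantified by RT-PCR, 6-FAM labelling, HpaI digestion and capillary electrophoresis, with bidirectional fitting against DMSO.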

Chain of Hepatocyte nuclear factor 6 (Homo sapiens) (Q9UBC0 whole entry, looked up): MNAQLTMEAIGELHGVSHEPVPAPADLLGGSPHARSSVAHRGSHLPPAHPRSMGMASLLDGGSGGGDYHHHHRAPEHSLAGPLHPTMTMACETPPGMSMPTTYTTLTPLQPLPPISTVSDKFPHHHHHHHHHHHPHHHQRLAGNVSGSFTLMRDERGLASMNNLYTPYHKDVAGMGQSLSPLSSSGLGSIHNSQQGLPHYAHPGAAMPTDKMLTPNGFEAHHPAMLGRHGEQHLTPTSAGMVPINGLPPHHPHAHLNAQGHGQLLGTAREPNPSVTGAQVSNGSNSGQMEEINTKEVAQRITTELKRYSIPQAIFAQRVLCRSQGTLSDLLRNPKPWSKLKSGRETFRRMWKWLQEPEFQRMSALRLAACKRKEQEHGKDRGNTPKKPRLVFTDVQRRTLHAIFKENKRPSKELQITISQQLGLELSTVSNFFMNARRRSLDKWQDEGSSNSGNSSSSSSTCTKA
Chain of Hepatocyte nuclear factor 3-beta (Homo sapiens) (Q9Y261 whole entry, looked up): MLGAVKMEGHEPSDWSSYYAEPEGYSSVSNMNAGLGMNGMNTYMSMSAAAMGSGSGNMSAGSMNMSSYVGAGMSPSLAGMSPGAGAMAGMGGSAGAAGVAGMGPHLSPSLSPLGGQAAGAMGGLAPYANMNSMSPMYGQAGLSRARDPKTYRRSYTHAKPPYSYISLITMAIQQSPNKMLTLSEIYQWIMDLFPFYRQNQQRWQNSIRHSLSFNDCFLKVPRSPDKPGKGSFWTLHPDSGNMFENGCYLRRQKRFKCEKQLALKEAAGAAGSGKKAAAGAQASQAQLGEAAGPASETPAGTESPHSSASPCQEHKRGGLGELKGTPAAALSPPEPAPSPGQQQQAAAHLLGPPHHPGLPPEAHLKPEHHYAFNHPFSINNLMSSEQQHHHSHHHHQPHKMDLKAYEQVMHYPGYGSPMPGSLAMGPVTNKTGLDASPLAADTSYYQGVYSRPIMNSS
Chain of Bile acid receptor (Homo sapiens) (Q96RI1 whole entry, looked up): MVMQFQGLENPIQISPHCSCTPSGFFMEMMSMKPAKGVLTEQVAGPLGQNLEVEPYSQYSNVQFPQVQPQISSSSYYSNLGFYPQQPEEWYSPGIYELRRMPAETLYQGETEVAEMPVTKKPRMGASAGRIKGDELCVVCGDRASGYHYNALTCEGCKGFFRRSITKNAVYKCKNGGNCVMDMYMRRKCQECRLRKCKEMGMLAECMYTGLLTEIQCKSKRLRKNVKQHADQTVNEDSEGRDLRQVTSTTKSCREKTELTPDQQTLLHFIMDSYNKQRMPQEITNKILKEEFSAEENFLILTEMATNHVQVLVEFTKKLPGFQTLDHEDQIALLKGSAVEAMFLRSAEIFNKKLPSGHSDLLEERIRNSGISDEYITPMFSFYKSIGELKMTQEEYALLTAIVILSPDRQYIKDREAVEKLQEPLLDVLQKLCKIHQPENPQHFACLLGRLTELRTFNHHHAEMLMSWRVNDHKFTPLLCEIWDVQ
Chain of Heat shock factor protein 1 (Homo sapiens) (Q00613 whole entry, looked up, the tested form may be a part): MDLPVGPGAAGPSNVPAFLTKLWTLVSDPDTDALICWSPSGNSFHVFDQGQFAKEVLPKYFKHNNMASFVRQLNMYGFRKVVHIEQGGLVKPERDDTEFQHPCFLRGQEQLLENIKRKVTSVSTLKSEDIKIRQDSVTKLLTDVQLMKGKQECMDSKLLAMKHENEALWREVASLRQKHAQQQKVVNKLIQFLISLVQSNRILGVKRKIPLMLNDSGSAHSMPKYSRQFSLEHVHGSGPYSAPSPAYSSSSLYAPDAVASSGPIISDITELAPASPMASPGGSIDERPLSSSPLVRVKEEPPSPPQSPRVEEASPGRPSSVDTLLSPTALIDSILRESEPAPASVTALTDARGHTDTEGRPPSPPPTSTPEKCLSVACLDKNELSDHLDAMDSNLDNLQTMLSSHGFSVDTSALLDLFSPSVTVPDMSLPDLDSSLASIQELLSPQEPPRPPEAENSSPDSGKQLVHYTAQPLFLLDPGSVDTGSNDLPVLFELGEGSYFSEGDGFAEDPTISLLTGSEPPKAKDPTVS
Chain of Hypoxia-inducible factor 1-alpha (Homo sapiens) (Q16665 whole entry, looked up): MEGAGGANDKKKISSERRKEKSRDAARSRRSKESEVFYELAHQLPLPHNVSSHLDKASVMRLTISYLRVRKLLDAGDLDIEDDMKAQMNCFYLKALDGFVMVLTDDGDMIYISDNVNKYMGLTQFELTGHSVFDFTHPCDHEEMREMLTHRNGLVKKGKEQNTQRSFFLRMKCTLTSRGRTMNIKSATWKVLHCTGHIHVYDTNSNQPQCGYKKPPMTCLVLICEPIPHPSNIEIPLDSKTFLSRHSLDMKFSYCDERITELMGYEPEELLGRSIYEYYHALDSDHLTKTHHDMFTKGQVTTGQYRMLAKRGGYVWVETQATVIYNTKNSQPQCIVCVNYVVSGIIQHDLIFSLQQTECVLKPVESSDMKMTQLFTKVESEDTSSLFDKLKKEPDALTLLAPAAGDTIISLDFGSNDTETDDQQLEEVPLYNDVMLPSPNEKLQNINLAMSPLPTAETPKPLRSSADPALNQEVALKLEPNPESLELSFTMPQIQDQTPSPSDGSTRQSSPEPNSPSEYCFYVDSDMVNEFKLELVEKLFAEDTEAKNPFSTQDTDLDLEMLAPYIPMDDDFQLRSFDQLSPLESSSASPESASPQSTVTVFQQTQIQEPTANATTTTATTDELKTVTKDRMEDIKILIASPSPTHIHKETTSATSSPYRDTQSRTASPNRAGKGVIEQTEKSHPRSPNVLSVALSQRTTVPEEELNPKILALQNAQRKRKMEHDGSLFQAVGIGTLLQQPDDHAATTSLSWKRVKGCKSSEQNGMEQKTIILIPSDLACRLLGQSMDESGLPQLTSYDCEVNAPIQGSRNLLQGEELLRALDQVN

Take `FCOC(C(F)(F)F)C(F)(F)F`: the result in [1], in experiment [2], in experiment [3], in experiment [4], in [5] and in experiment [6] was inactive. Besides, the result in [7], in experiment [8], in experiment [9], in [10], in experiment [11] and in experiment [12] was inactive. In addition, the compound was classed as inactive in experiment [13], in experiment [14], in [15], in experiment [16], in experiment [17] and in experiment [18].

Turning to `CC(O)COc1ccccc1` (stereo unspecified), the result in experiment [1], in [2], in experiment [3], in experiment [4], in experiment [5] and in experiment [6] was inactive. The outcome in experiment [7], in experiment [8], in experiment [19], in [9], in experiment [10] and in experiment [11] was inactive. The result in [12], in experiment [13], in experiment [14], in experiment [15], in experiment [16] and in [18] was inactive.

On to `CC(=O)Nc1ccc(O)cc1`, for which the outcome in experiment [1], in experiment [2], in [3], in [4], in experiment [5] and in experiment [7] was inactive. Further, the compound was called inactive in experiment [8], in [19], in experiment [11], in [12], in experiment [13] and in experiment [16]. In [18], the outcome was inactive.

Take `O=C(NO)c1ccccc1`: the AC50 was 27.9 µM (active) [middle of 4 runs] in experiment [1]; 10.8 µM (active) and 19.5 µM (active) in experiment [9]; 44.4 µM (active) [middle of 4 runs] in experiment [11]. The outcome in [2], in experiment [3], in experiment [4], in experiment [5], in experiment [6] and in experiment [7] was inactive. The compound was called inactive in experiment [8], in experiment [9], in [10], in experiment [12], in [13] and in experiment [14]. The outcome in experiment [15], in [16] and in experiment [17] was inactive.

In the case of `CCCCCCCCCC=CCC1CC(=O)OC1=O` (stereo unspecified), the outcome in experiment [1], in experiment [2], in [3], in [4], in experiment [5] and in [6] was inactive. Moreover, the call in [7], in experiment [8], in [19], in experiment [9], in experiment [10] and in experiment [12] was inactive. The result in [13], in experiment [14], in [15], in experiment [16], in experiment [17] and in [18] was inactive.

As for `O=C1NS(=O)(=O)c2ccccc21`, the result in experiment [1], in experiment [2], in [3], in [4], in experiment [5] and in experiment [6] was inactive. Further, the compound was classed as inactive in experiment [7], in experiment [8], in experiment [19], in experiment [11], in experiment [12] and in [13]. Moreover, the call in experiment [14], in experiment [15] and in [17] was inactive.

Regarding `CCCCC(CC)C(=O)O` (stereo unspecified), the result in [1], in experiment [2], in [3], in experiment [4], in experiment [5] and in [6] was inactive. In addition, the call in [7], in experiment [8], in experiment [19], in experiment [11], in [12] and in experiment [13] was inactive. Moreover, the result in experiment [14], in experiment [15], in experiment [16] and in experiment [17] was inactive.

The values above are taken from PubChem BioAssay (EPA / NIEHS).
